Screens (PubChem)
Vaccinia Venus = vaccinia inhibition (Venus reporter); Vaccinia virus Venus reporter expression, fluorescence; Potency, µM (series often up to 36.5 µM), without a hit: at the top dose activity change, negative = inhibition, actives largely listed as inhibitors; 0.46% of 330,000 active; AID 720580; calls by dose curve; tested in A549 cells; note: nearly all actives have a fitted effect of over 30% in size
Pf growth 48h = inhibits P. falciparum growth in the first generation, 48 h; P. falciparum luciferase growth in erythrocytes, 48 h; Potency, µM (titrated, usually from 28.7 µM), inactives show at the top dose activity change, negative = inhibition, hits mostly inhibitors; 5.9% of 310,000 active; AID 504832
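Cell-based growth assay: transgenic P. falciparum expressing firefly luciferase, cultured in red cells within RPMI 1640 containing 0.5% w/v Albumax, 24 mM bicarbonate and gentamycin. A drop in luciferase activity indicates inhibition.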
Pf growth 96h = P. falciparum growth inhibition at 96 hour, primary screen for plastid delayed-death inhibitors | Potency, µM (titrated, usually from 28.7 µM), inactives show at the highest dose activity change, negative = inhibition, most hits filed as inhibitors | P. falciparum luciferase reporter growth, 96 h | 6.9% of 320,000 active
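Readout is luminescence from an integrated firefly luciferase in P. falciparum. Red cells, 2% hematocrit and 0.05% parasitemia final, were cultured with compound through two parasite generations (96 hours) at 37 C, 5% CO2.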
AMA1-RON2 inh = disrupts binding of P. falciparum AMA1 to RON2. AlphaScreen AMA1-biotinylated RON2 peptide binding. Potency, µM (highest dose often 58.2 µM), for inactives: top-dose activity change, negative = inhibition, actives largely listed as inhibitors. 0.2% of 360,000 active;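 note: 0% = vehicle wells and -100% = peptide control; nearly all actives have a fitted effect of over 45% in size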
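AMA1 (3D7) with his tag at 25 nM final met compounds first, then biotinylated RON2 peptide at 25 nM; detection used donor plus acceptor beads, 10 µg/mL apiece, read by AlphaScreen after 30 min at room temperature.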
Vaccinia mCherry = vaccinia inhibition (mCherry reporter); Vaccinia virus mCherry reporter infection, fluorescence; 0.63% of 310,000 active; Potency, µM (titrated, usually from 36.5 µM), for inactives: top-dose activity change, negative = inhibition, actives largely listed as inhibitors; AID 720579; calls by dose curve; tested in A549 cells; note: nearly all actives have a fitted effect of over 35% in size
* marks the source's active call; other numbers are inactive results; i = inactive; ? = inconclusive; · = no result given; [ ] = dose if it differs, or a comment. Sampled rows, rich in hits. Any-hit rate of the full collection: about 8.7%. Unless noted, calls come from the whole dose curve; as a rule, active = well fitted curve in the direction sought with a large enough effect; inconclusive = small, poorly fitted or top-dose-only effect, or another doubt; inactive = no such curve, though single readings can be large; an effect the other way counts as inactive or inconclusive. Unless noted, % is set by controls: 0 for no effect and ±100 for the full control effect; potency is the fitted concentration of half-maximal effect.

SMILES | Vaccinia Venus | Pf growth 48h | Pf growth 96h | AMA1-RON2 inh | Vaccinia mCherry
CCn1c(=O)c2cc(C(=O)NCCCN(C)Cc3ccccc3)sc2c2ccccc21 | -13% | · | · | · | -18%
Cc1cc(C)n(-c2nc3cc(Cl)ccc3nc2Nc2ccc(CC(=O)O)cc2)n1 | -4% | · | · | · | i
CC(C)C[C@@H](CN1CCCC1CN1C(=S)NC[C@@H]1Cc1ccc(O)cc1)N1C[C@H](Cc2ccccc2)N(CC2CCCCCC2)C1=S (stereo partly drawn) | -27% | · | · | -6% | -24%
COc1ccc(-c2nnc(SCC(=O)Oc3c(C)cccc3C)o2)cc1OC | -17% | · | · | · | -20%
CCOC(=O)/C(C#N)=C1\Nc2ccccc2N=C1N(CC(C)C)CC(C)C | -1% | 2.3µM* | 19% | -14% | -8%
NS(=O)(=O)c1ccc2nc(NC(=O)c3ccc(Br)o3)sc2c1 | · | 112% | 10µM* | -1% | ·
CNC(=O)c1ccc(Nc2nnc(-c3ccc(C)c(S(=O)(=O)NC(C)(C)C)c3)c3ccccc23)cc1 | -3% | · | · | · | -15%
COc1ccc(OC)c(CCNC(=O)CC2Oc3ccc(C)cc3NC2=O)c1 (stereo not drawn) | · | · | 10µM* | 14% | ·
Cc1ccc(-c2cc(C(=O)N/N=C/c3ccoc3)c3ccccc3n2)cc1 | · | -1% | 9.3µM* | 37% | ·
O=C(NNC(=S)NC(=O)c1ccccc1)c1cccnc1 | · | ? | ? | 91% | ·
COc1ccccc1NS(=O)(=O)c1ccc(C(=O)Nc2ncccc2O)cc1 | · | 4.7µM* | ? | 30% | ·
CC(C)(C)CC(C)(C)N=C1Nc2ccc(Cl)cc2N[C@]12C[C@H]1CCCC(=O)N3CC[C@@H](C2)[C@@H]13 | ? | · | · | · | -16%
Cc1ccc(C)c2sc(NC(=O)c3ccc(N4CCCCC4)c([N+](=O)[O-])c3)nc12 | -7% | 2.6µM* | ? | -4% | -18%
Cc1ccc(NS(=O)(=O)c2cc(C(=O)NCc3cccnc3)ccc2C)cc1 | 4% | -20% | 8.3µM* | -2% | i
O=C1c2[nH]nc(-c3ccccc3O)c2C(c2ccc(Cl)cc2)N1CCc1ccccc1 (stereo not drawn) | -5%[7.34 µM] | · | · | · | -6%[7.34 µM]
COc1ccc(C2=C(C=Nc3c(C)n(C)n(-c4ccccc4)c3=O)C(c3ccccc3C)c3ccccc3O2)cc1OC (stereo not drawn) | -22% | 0.33µM* | · | -27% | -27%
CC(C)(C)n1nnnc1C(c1cccs1)N1CCN(C(=O)c2ccco2)CC1 (stereo not drawn) | -9% | -1% | 2% | -5% | -11%
NC(=S)N/N=C/c1cccc(O)c1O | -18% | ? | -11% | -65% | 8.9µM*
CC(=O)Nc1cccc(NC(=O)c2ccc3c(c2)CCN3S(=O)(=O)c2ccccc2)c1 | -23% | ? | ? | -11% | -29%
CCn1c(CN2CCCCC2)nc2cc(NC(=O)COc3ccc([N+](=O)[O-])cc3)ccc21 | -23% | · | · | · | ?
COc1ccc(Cn2c(O)c(C=Nc3ccc(O)cc3)c3ccccc3c2=O)cc1 | -27% | -23% | 12µM* | -6% | -18%
O=C(Nc1ccc(CN2CCOCC2)cc1)c1ccc(-c2ccc(Cl)cc2Cl)o1 | ? | 2.1µM* | -4% | -26% | -9%
O=C(Nc1nc2cc3c(cc2s1)OCCO3)c1ccc([N+](=O)[O-])o1 | -30% | -15% | 8.3µM* | -5% | ?
COc1ccc(C2CC(c3ccc(Br)cc3)=NN2C(=S)Nc2ccccc2)cc1 (stereo not drawn) | -13% | -20% | 7%[5.75 µM] | -11% | ?
COc1ccc(N2CC(NC(=O)C(c3ccccc3)c3ccccc3)CC2=O)cc1 (stereo not drawn) | -8% | · | · | · | -20%
Cc1cccc(NC(=O)CSC2=Nc3ccccc3C3=NC(CC(=O)NCc4cccs4)C(=O)N23)c1 (stereo not drawn) | -1% | · | · | · | -6%
COc1ccccc1CNC(=O)c1ccccc1C(=O)NC(C)(C)C(=O)NCc1ccccc1OC | · | 2% | 13µM* | 0% | ·
COc1ccc(S(=O)(=O)c2c(SC)nn(CC(=O)Nc3ccc(C)c(Cl)c3)c2N)cc1 | -23% | · | · | · | ?
O=C(NCCc1ccc(Cl)cc1)c1c2c(nc3ccccc13)C(=O)N(C1CCCCC1)C2 | -19% | · | · | · | i
Cc1ccc(NC(=O)/C(C#N)=C/c2cn(CC(=O)NCc3ccco3)c3ccccc23)cc1C | 1% | 30% | 28% | 20% | -12%
